Measured values: the supplement of paper PMC10849652
About 7,900 targets were measured; listed, in parts, are those with a hit and a random draw of the rest. About 0.6% of all pairs of compound and target were hits. A number with no mark means an inactive call.

Columns and labels:
Experiment in all cases: log2 fold change, soluble protein after heating vs DMSO (PISA); higher = thermal stabilisation; K562 cells, 10 uM, 30 min; active = over 0.2 and 3.5 SD of the protein, either way, in both replicates (recomputed)
erlotinib = compound: C#Cc1cccc(Nc2ncnc3cc(OCCOC)c(OCCOC)cc23)c1 [erlotinib]
Outline: (§1)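 Soluble protein was defined as the supernatant after 21,000xg for 90 min. It came from K562 cells at 2×10^6 cells/mL given 10 μM compound for 30 min, heated in aliquots for 3 min across 48°C-58°C, pooled, and extracted in PBS with 0.5% NP-40 at 4°C, and was quantified by TMTpro 16plex LC-MS/MS with equalised channel sums. Thermal stability against control samples, from duplicates, is reported as log2 fold change.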

[1] = compound: C/C(=N\NC(=O)C1=CC(=CC=C1)S(=O)(=O)N2CCOCC2)/C3=C(C=CC(=C3)Cl)O
Outline: as §1

[2] = compound: C1=CC(=C(C=C1Cl)C2=NC3=NC=CN=C3C(=N2)NC4=CC=NC=C4)F
Outline: as §1

[3] = compound: C1=CC(=CC=C1C2=NC3=C(N2)C=C(C=C3)C(=O)N)OC4=CC=C(C=C4)Cl
Outline: as §1

[4] = compound: C1=CC2=C(C=CC(=C2)/C=C\3/C(=O)NC(=NCC4=CC=CS4)S3)N=C1
Outline: as §1

[5] = compound: C1=CC2=NC=CN=C2C=C1/C=C/3\C(=O)NC(=O)S3
Outline: as §1

[6] = compound: C1=CC=C(C=C1)C2=NC(=C(N2)C3=CC=NC=C3)C4=CC(=C(C=C4)Cl)O
Outline: as §1

[7] = compound: C1=CC=C2C(=C1)C3=NNC4=CC=CC(=C43)C2=O
Outline: as §1

[8] = compound: C1CCN(C1)C(=O)NC2=CC=CC(=C2)NC3=NC=C(C(=N3)NCCC4=CN=CN4)Br
Outline: as §1

[9] = compound: C1CN(CCC1(CC2=CC=C(C=C2)Cl)N)C3=NC=NC4=C3C=CN4
Outline: as §1

UniProt P53597, sequence (P53597 whole entry, looked up): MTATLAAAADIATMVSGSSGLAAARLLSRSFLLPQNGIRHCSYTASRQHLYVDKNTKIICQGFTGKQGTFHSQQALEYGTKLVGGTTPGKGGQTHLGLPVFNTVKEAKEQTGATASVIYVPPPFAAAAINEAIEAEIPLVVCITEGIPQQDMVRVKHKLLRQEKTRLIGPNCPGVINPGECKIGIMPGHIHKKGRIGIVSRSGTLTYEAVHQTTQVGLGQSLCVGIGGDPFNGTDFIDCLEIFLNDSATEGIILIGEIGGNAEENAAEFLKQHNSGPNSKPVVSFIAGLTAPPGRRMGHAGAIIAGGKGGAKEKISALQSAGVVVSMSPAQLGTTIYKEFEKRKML
UniProt Q9P2R7, sequence (Q9P2R7 whole entry, looked up): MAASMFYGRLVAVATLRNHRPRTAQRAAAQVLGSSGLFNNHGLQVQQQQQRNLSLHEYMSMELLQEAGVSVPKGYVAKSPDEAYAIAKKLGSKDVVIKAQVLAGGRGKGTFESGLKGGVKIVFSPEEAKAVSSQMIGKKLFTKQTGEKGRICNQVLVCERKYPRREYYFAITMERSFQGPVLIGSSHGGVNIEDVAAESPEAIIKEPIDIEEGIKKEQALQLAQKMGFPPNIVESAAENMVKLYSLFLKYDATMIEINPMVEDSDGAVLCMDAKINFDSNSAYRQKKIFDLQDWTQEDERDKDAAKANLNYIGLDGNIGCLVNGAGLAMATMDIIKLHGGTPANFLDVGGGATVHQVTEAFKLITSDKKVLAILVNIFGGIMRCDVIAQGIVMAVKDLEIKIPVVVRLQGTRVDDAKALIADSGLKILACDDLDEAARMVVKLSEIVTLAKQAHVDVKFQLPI
UniProt Q9Y4R8, sequence (Q9Y4R8 whole entry, looked up): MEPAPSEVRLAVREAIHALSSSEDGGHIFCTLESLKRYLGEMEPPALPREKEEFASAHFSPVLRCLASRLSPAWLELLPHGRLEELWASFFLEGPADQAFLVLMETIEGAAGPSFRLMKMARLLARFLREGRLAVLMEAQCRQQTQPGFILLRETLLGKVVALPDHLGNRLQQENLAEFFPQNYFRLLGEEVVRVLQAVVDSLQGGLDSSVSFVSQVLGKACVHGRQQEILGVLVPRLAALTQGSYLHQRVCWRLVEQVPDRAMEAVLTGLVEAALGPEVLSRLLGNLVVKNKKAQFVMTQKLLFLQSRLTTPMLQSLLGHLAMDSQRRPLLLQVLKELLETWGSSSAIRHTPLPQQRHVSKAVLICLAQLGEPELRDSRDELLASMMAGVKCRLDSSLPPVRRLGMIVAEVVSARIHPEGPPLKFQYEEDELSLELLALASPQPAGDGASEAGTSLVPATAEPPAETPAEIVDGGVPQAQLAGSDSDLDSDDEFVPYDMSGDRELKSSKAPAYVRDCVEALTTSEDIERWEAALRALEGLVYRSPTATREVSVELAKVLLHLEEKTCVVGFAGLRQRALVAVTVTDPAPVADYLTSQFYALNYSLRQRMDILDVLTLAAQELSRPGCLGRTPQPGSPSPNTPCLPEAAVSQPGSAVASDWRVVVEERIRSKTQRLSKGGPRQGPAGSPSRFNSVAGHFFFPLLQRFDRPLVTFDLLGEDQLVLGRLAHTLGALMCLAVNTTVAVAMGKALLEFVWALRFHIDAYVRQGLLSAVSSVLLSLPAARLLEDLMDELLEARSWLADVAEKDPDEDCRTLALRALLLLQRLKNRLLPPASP
UniProt Q9UHB9, sequence (Q9UHB9 whole entry, looked up): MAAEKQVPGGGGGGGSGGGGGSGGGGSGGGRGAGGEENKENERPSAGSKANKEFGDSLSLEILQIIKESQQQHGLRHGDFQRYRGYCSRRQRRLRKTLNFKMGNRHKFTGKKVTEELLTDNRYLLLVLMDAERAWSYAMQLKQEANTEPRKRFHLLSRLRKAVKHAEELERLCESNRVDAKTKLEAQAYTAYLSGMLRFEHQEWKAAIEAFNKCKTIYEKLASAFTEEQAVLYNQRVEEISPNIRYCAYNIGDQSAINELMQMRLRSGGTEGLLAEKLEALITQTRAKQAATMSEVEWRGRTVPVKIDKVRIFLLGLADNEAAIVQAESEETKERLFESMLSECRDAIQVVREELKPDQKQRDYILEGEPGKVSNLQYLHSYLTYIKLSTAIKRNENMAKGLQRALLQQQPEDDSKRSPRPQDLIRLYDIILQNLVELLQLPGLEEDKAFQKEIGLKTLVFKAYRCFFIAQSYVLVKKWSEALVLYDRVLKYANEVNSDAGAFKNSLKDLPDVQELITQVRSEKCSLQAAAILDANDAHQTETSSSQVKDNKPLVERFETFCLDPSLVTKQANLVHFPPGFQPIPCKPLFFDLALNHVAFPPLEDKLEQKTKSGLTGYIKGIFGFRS
UniProt P51687, sequence (P51687 whole entry, looked up): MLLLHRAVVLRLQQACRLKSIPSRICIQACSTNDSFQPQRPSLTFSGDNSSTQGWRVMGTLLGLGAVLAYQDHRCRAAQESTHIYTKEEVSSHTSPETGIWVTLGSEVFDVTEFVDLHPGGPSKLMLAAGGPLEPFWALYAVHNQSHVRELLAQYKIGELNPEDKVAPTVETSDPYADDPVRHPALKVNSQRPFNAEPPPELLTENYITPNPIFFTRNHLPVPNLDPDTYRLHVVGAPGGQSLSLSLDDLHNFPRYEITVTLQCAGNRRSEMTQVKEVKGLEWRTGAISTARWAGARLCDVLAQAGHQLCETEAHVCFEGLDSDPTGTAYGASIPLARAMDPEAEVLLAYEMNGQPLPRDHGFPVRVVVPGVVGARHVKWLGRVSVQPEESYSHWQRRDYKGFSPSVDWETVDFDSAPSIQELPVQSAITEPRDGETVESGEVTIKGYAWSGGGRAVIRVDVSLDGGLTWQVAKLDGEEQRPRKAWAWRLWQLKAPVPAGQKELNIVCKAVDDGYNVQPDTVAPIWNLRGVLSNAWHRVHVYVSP
UniProt Q9UBP0, sequence (Q9UBP0 whole entry, looked up): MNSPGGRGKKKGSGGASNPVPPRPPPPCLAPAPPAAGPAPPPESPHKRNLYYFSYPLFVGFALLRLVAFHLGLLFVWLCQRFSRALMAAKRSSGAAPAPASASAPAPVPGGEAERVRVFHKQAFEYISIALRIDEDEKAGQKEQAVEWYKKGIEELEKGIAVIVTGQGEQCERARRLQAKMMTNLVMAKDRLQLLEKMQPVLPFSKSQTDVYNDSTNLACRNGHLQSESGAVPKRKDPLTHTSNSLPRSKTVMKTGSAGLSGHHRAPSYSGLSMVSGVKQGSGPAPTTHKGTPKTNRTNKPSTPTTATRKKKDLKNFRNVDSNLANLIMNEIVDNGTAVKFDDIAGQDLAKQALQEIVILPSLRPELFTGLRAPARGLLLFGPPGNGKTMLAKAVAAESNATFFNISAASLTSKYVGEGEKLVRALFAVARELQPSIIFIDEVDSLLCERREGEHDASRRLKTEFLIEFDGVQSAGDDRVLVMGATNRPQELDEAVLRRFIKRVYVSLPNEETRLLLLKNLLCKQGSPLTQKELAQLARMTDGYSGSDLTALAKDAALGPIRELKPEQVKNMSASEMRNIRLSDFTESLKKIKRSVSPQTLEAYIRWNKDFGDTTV
UniProt Q96BW9, sequence (Q96BW9 whole entry, looked up): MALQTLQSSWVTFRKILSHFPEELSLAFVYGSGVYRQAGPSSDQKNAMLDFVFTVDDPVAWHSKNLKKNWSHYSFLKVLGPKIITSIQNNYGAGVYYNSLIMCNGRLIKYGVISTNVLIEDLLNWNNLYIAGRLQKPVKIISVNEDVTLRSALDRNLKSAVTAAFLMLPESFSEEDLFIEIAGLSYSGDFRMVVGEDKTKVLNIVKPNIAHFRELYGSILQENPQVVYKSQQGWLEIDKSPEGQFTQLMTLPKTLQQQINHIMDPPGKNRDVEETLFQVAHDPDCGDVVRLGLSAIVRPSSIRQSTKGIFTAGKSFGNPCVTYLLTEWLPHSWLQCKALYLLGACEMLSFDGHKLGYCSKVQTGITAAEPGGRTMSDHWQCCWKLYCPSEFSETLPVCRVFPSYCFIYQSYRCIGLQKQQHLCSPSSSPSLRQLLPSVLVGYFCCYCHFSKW
UniProt Q5M775, sequence (Q5M775 whole entry, looked up): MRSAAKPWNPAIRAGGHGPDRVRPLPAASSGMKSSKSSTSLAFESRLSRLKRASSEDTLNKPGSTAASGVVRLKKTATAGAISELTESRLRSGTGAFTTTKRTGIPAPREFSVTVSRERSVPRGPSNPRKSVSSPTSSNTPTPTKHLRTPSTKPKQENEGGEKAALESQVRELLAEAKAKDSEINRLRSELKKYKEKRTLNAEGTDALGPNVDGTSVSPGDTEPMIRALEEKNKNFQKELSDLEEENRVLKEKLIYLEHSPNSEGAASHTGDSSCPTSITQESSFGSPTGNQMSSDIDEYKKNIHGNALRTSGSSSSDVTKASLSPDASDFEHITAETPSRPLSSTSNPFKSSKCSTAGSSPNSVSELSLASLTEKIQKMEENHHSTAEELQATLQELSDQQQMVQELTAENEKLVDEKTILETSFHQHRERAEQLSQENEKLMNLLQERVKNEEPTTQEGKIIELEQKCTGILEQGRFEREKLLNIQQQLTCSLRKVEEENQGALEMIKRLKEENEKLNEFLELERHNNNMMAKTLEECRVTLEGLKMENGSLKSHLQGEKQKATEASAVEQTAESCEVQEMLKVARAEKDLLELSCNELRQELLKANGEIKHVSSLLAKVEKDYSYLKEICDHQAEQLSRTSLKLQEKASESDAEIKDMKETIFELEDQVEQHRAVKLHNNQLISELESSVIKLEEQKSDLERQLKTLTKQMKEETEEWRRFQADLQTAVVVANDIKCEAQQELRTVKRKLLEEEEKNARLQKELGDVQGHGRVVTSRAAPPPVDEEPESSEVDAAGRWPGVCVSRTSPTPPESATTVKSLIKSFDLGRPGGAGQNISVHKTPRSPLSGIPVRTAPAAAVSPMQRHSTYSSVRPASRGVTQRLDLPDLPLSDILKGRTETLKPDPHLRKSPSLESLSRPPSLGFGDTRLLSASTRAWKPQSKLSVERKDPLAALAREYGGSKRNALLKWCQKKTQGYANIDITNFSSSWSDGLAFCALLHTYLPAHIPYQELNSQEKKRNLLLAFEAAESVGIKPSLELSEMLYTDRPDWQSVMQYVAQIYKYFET

| Target | log2 fold change (erlotinib) | log2 fold change [1] | log2 fold change [2] | log2 fold change [3] | log2 fold change [4] | log2 fold change [5] | log2 fold change [6] | log2 fold change [7] | log2 fold change [8] | log2 fold change [9] |
| --- | --- | --- | --- | --- | --- | --- | --- | --- | --- | --- |
| TFAM (UniProt Q00059) | -0.085 | -0.071 | -0.127 | 0.031 | -0.009 | -0.022 | -0.068 | -0.05 | 0.06 | -0.078 |
| SUCLG1 (UniProt P53597) | 0.033 | 0.027 | 0.052 | -0.004 | 0.012 | -0.017 | 0.061 | -0.017 | 0.021 | 0.034 |
| SQSTM1 (UniProt Q13501) | -0.058 | -0.008 | 0.101 | 0.037 | -0.017 | 0.108 | -0.004 | 0.02 | -0.135 | -0.045 |
| ST3GAL2 (UniProt Q16842) | 0.032 | 0.07 | -0.069 | 0.009 | -0.085 | -0.052 | -0.057 | 0.045 | -0.024 | 0.108 |
| SPAST (UniProt Q9UBP0) | 0.139 | 0.129 | 0.032 | -0.046 | 0.06 | 0.028 | 0.007 | 0.064 | -0.048 | -0.004 |
| ST6GAL1 (UniProt P15907) | 0.053 | 0.006 | 0.017 | 0.022 | -0.033 | -0.009 | 0.064 | 0.048 | -0.064 | 0.041 |
| TELO2 (UniProt Q9Y4R8) | 0.043 | 0.102 | -0.185 | -0.031 | -0.039 | 0.019 | -0.037 | 0.053 | 0.046 | -0.076 |
| SPIRE1 (UniProt Q08AE8) | 0.16 | -0.264 | -0.466 (active) | -0.119 | 0.11 | -0.034 | 0.048 | -0.063 | 0.01 | 0.145 |
| SNX6 (UniProt Q9UNH7) | 0.093 | 0.056 | 0.035 | 0.017 | 0.042 | -0.057 | -0.053 | -0.159 | 0.053 | -0.018 |
| TLK2 isoform 2 (UniProt Q86UE8) | 0 | 0.008 | 0.04 | 0.074 | -0.041 | -0.016 | 0.064 | 0 | 0.017 | -0.048 |
| TANGO6 (UniProt Q9C0B7) | 0.208 | 0.032 | -0.003 | -0.026 | -0.001 | 0.057 | 0.025 | -0.056 | -0.026 | 0 |
| STARD9 (UniProt Q9P2P6) | 0.026 | 0.117 | -0.089 | 0.119 | 0.06 | 0 | -0.131 | 0.005 | -0.003 | -0.099 |
| SPINDOC (UniProt Q9BUA3) | -0.013 | -0.017 | -0.01 | -0.044 | 0.036 | 0.074 | -0.063 | -0.066 | -0.129 | 0.09 |
| TAMM41 isoform 3 (UniProt Q96BW9) | 0.047 | 0.03 | 0.058 | -0.007 | 0.061 | 0.009 | 0.045 | 0.007 | -0.007 | 0.056 |
| TIPRL (UniProt O75663) | 0.055 | 0.097 | 0.031 | 0.009 | 0.049 | 0.036 | -0.002 | 0.03 | 0.021 | -0.041 |
| THADA (UniProt Q6YHU6) | 0.039 | 0.068 | 0.03 | 0.035 | 0.071 | 0.007 | 0.029 | -0.002 | -0.011 | -0.006 |
| STAT5B (UniProt P51692) | 0.027 | -0.148 | 0.035 | 0.071 | 0.028 | -0.013 | -0.007 | -0.061 | -0.077 | -0.013 |
| SPCS2 (UniProt Q15005) | -0.022 | 0.015 | 0.077 | -0.043 | 0.011 | 0.029 | -0.004 | -0.08 | -0.005 | 0.001 |
| SUOX (UniProt P51687) | 0.044 | 0.047 | 0.046 | -0.01 | 0.027 | 0.036 | -0.112 | -0.004 | 0.013 | 0.087 |
| SPAG9 (UniProt O60271) | 0.018 | -0.025 | 0.034 | -0.016 | 0.028 | 0.039 | -0.016 | -0.012 | 0.015 | -0.009 |
| SYMPK (UniProt Q92797) | -0.005 | 0.179 | 0.005 | -0.114 | 0.189 | 0.033 | 0.093 | -0.065 | -0.101 | 0.04 |
| SRP68 (UniProt Q9UHB9) | 0.047 | 0.034 | -0.043 | -0.071 | 0.011 | 0.01 | 0.002 | -0.087 | 0.015 | -0.107 |
| SSR3 isoform 2 (UniProt Q9UNL2) | 0.019 | 0.054 | -0.013 | -0.003 | -0.187 | 0.037 | 0.006 | 0.028 | -0.119 | -0.011 |
| SYNE1 (UniProt Q8NF91) | 0.155 | -0.499 (active) | 0.07 | -0.132 | 0.132 | -0.02 | 0.058 | 0 | -0.038 | 0.172 |
| STOM (UniProt P27105) | -0.027 | -0.087 | -0.011 | 0.1 | 0.054 | 0.04 | -0.188 | -0.038 | 0.004 | -0.079 |
| TJP1 (UniProt Q07157) | 0.095 | 0.072 | 0.022 | -0.015 | 0.013 | -0.135 | 0.003 | -0.029 | -0.03 | -0.035 |
| TAOK3 (UniProt Q9H2K8) | -0.017 | 0.08 | 0.009 | 0.037 | 0.02 | 0.018 | 0.018 | -0.007 | -0.044 | 0.007 |
| SPECC1 (UniProt Q5M775) | 0.044 | -0.002 | 0.022 | 0 | 0.056 | 0.02 | -0.208 | -0.023 | 0.026 | 0.012 |
| SUCLA2 (UniProt Q9P2R7) | 0.024 | 0.016 | 0.072 | -0.031 | 0.049 | -0.018 | 0.037 | -0.019 | 0.004 | -0.01 |
| SNUPN (UniProt O95149) | -0.091 | 0.032 | 0.136 | -0.019 | 0.069 | 0.037 | -0.085 | -0.053 | 0.024 | -0.061 |
